Assay results published in PubChem BioAssay (EPA / NIEHS).
Active and inactive are the calls of the source. How the source made its calls: active means hit-call score of the fitted dose curve at least 0.9, where 1 is the maximum; inactive means score below 0.9.

Experiment: CCTE_Harrill_HTTr_Apoptosis_MCF7: CCTE's 6-hour Apoptosis Assessment for the High-Throughput Transcriptomics (HTTr) Platform, in MCF-7 cells cultured in DMEM + 10% fetal bovine serum, Harrill Lab (AID 2284011)
Source text: This is a cell-based assay that evaluates apoptosis using high content imaging to evaluate activation of caspase-3/7 using the CellEvent Caspase 3/7 Green detection reagent in 384-well format.One of seven assay components measured from the CCTE_Harrill_HTTr_Apoptosis assay. This was part of a full screening experiment. This is a cell-based assay that evaluates apoptosis in MCF-7 cells cultured in DMEM + 10% fetal bovine serum. High content imaging is used to evaluate activation of caspase-3/7 using the CellEvent Caspase 3/7 Green detection reagent. Measurements are taken at 6 hours after chemical dosing in 384-well format.The assay component endpoint CCTE_Harrill_HTTr_Apoptosis_MCF7 was analyzed with bidirectional fitting relation to DMSO as the negative control and baseline of activity. Using a type of viability reporter, gain-of-signal activity can be used to evaluate activation of caspase-3/7 using the CellEvent Caspase 3/7 Green detection reagent to understand changes in apoptosis. To generalize the intended target to other relatable targets, this assay endpoint is annotated to cell cycle, where the subfamily is apoptosis.
Chemicals were tested in MCF7 cells in an eight point dilution series with a six hour exposure duration.

outcome, inactive:
CCOc1ccc2ccccc2c1
CCCCCCCCCCCCCCCC=O
Cc1cc(N=Nc2c(O)ccc3ccccc23)c(S(=O)(=O)O)cc1Cl
O=C1CC2(CCCC2)CC(=O)N1CCCCN1CCN(c2ncccn2)CC1
CCCCC(CC)COC(=O)CC#N (stereo not given)
COc1c2occc2c(OC)c2c(=O)cc(C)oc12
CCOC(=O)c1ccccc1C(=O)O
CCCCCCCCCCCC[N+](C)(C)[O-]
CCCCCCCCOC(=O)c1ccccc1C(=O)O
CC(=O)C(O)O
Nc1c(S(=O)(=O)O)cc(Nc2ccccc2)c2c1C(=O)c1ccccc1C2=O
C=O.C=O.C=O.C=O.C=O.[Fe]
CC(=O)c1cccc2ccccc12
O=C(c1ccc(Cl)cc1)c1ccc(Cl)cc1
CC1=CC(=O)C(C(C)C)CC1 (stereo not given)
O=C(O)CCc1ccccc1
CN1[C@@H]2CC[C@H]1CC(OC(=O)C(CO)c1ccccc1)C2 (stereo not given in full)
O=C1NC(=O)c2ccc3c4ccc5c6c(ccc(c7ccc1c2c73)c64)C(=O)NC5=O
CCCCc1nc(Cl)c(CO)n1Cc1ccc(-c2ccccc2-c2nnn[nH]2)cc1
O=c1cc(-c2ccccc2)oc2c1ccc1ccccc12
C=C1CCC2CC1C2(C)C (stereo not given)
O=C(O)c1ccccc1C(=O)OC1CCCCC1
CCCCCCCC/C=C\CCCCCCCC(=O)OC
CC(CC(C)(C)C)CC(C)(C)C
NC(=O)N1c2ccccc2CC(=O)c2ccccc21
NCCNCCNCCNCCN
CC(CNC(=S)[S-])NC(=S)[S-].[Zn+2] (stereo not given)
NC[C@H](O)c1ccc(O)c(O)c1
O=C(c1ccccc1)C1(O)CCCCC1
CCCCC(C)=O
Nc1nc2nc[nH]c2c(=O)[nH]1
CCN1CCCC1CNC(=O)c1cc(S(N)(=O)=O)ccc1OC (stereo not given)
CCOCCOC(=O)C=Cc1ccc(OC)cc1
O=CO
CCCCCC1=C(C)CCC1=O
C/C(=C\c1ccc(C(=O)O)cc1)c1ccc2c(c1)C(C)(C)CCC2(C)C
CCCCOC(=O)/C=C/C(=O)OCCCC
CCOC(=O)C(C)CC (stereo not given)
CO[Si](OC)OC
O=c1ccc2ccc(O)cc2o1
